Assay outcomes (PubChem BioAssay)
AmpC detergent = qHTS Inhibitors of AmpC Beta-Lactamase (assay with detergent). AmpC hydrolysis of nitrocefin, absorbance 480 nm, 0.01% Triton. P00811. 370,000 compounds, 0.041% hits. Potency, µM (titrated, usually from 114 µM), actives largely listed as inhibitors; further: nearly all actives have a fitted effect of over 25% in size
Target sequence (P00811 whole entry, looked up): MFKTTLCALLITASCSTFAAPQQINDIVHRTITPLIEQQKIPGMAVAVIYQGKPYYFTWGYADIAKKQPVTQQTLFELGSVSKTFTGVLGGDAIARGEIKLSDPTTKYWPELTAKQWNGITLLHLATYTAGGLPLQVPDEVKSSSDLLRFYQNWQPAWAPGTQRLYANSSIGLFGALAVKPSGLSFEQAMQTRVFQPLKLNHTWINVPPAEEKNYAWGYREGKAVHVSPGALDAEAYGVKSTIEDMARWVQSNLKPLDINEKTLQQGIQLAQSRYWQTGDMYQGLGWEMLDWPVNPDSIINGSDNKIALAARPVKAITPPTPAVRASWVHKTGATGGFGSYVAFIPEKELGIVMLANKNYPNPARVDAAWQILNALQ
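20 mM phosphate pH 7.0 + 0.01% (detergent screen) or 0.0001% Triton X-100; 5.3 nM AmpC reagent; cpd preinc 15 min RT; nitrocefin (800 uM stock) to start; A480 q20 s × 4 min; Activity was normalised to no-enzyme and no-compound control wells.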
Sm TGR block = qHTS Assay for the Inhibitors of Schistosoma Mansoni Peroxiredoxins; Schistosoma mansoni thioredoxin glutathione reductase (TGR), Q962Y6; purified TGR, DTNB reduction, TNB absorbance 405 nm; Potency, µM (series often up to 114 µM), hits mostly inhibitors; 360,000 compounds, 3% hits; AID 485364, 2010; further: nearly all actives have a fitted effect of over 60% in size
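TGR 20 nM + NADPH 100 uM (dispensed conc.), cpd preinc 15 min RT; start with NADPH (500 uM addition) then DTNB (15 mM addition). Kinetic TNB absorbance, 405 nm filter. Four-parameter Hill fit across titration.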
TbPYK inhibitor = qHTS of Trypanosoma Brucei Inhibitors; pyruvate kinase (Trypanosoma brucei), Q57TT1; TbPYK enzyme, Kinase-Glo Plus ATP luminescence, 45 min; Potency, µM (series often up to 76.8 µM), most hits filed as inhibitors; 410,000 compounds, 0.12% hits; further: nearly all actives have a fitted effect of over 50% in size
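ADP (130 uM final) triggers the TbPYK reaction after compound addition; incubation is 45 min at room temperature. Kinase-Glo Plus is then added and luminescence imaged. Normalized data are fitted to concentration-effect curves.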
RE007 growth inh = qHTS Assay for Inhibitors of the HIV-1 protein Vpr; S. pombe RE007 Vpr strain, BacTiter-Glo ATP luminescence, 24 h; Potency, µM (titrated, usually from 92.2 µM), usual class: inhibitors; 360,000 compounds, 0.21% hits; active means well fitted falling curve with a large enough effect; inconclusive means small, poorly fitted or top-dose-only effect; inactive means no such curve, though single readings can be large or run the other way; further: nearly all actives have a fitted effect of over 50% in size
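Fission yeast strain RE007, carrying one chromosomally integrated HIV-1 vpr copy, was seeded at OD 0.01 in PMG+AL medium with 23 nL pinned compound. After 24 h at 30 °C and 99% humidity, viability was read by BacTiter-Glo luminescence.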
SARS PLP yeast = qHTS of Yeast-based Assay for SARS-CoV PLP; S. cerevisiae expressing SARS-CoV PLpro, growth rescue; Potency, µM (titrated, usually from 32.9 µM), actives largely listed as activators; AID 485353, 2010; 330,000 compounds, 0.19% hits; calls by dose curve; further: nearly all actives have a fitted effect of over 55% in size
AmpC no deterg = qHTS Inhibitors of AmpC Beta-Lactamase (assay without detergent); P00811; AmpC nitrocefin hydrolysis, absorbance 480 nm, 0.0001% Triton; Potency, µM (top dose mostly 57.1 µM), usual class: inhibitors; 330,000 compounds, 0.52% hits; AID 485341, 2010; further: nearly all actives have a fitted effect of over 20% in size
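AmpC (5.3 nM in the dispensed reagent) in 20 mM phosphate pH 7.0 with 0.01% (detergent screen) or 0.0001% Triton X-100 was preincubated with compounds for 15 min at room temperature. Nitrocefin was then added from an 800 uM solution, and hydrolysis was followed at 480 nm.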
A number is an active result. An excerpt weighted towards active compounds, which were near 3.3% of everything screened. Unless noted, the call rests on the fitted dose curve; in most records, active means well fitted curve in the direction sought with a large enough effect; inconclusive means small, poorly fitted or top-dose-only effect, or another doubt; inactive means no such curve, though single readings can be large; an effect the other way counts as inactive or inconclusive.

How did O=C(CSc1oc(-c2ccco2)nc1S(=O)(=O)c1ccc(Cl)cc1)NCC1CCCO1 (stereo not given) do in these assays?
AmpC detergent: inactive; Sm TGR block: 50µM; TbPYK inhibitor: inactive; RE007 growth inh: inactive; SARS PLP yeast: inactive; AmpC no deterg: inactive

What do the screens show for `O=C1c2c([N+](=O)[O-])cc([N+](=O)[O-])cc2S(=O)N1Cc1ccccc1` (stereo not given)?
AmpC detergent: inactive; Sm TGR block: 40µM; TbPYK inhibitor: inconclusive; RE007 growth inh: inactive; SARS PLP yeast: inactive; AmpC no deterg: inactive

What do the screens show for `CN1CCC(N(Cc2cccs2)c2ccccc2)CC1`?
TbPYK inhibitor: inactive

What do the screens show for `CCOC(=O)c1ccccc1NC(=O)c1cn(CC(C)C)c(=O)c2cc(OC)c(OC)cc12`?
AmpC detergent: inactive; Sm TGR block: inactive; TbPYK inhibitor: inactive

Results for CCOC(=O)c1ccccc1OC(=O)CS(=O)c1ccccc1[N+](=O)[O-] (stereo not given) ?
AmpC detergent: inactive; TbPYK inhibitor: inactive; RE007 growth inh: inactive; SARS PLP yeast: inactive; AmpC no deterg: inactive

How did Cc1ccsc1/C=N/N=C/c1sccc1C do in these assays?
AmpC detergent: inactive; Sm TGR block: inactive; TbPYK inhibitor: inactive; RE007 growth inh: inactive; SARS PLP yeast: inactive; AmpC no deterg: inactive

Results for Cc1ccc(Nc2cc(C)nc(N3CCOCC3)n2)cc1 ?
AmpC detergent: inactive; Sm TGR block: inactive; TbPYK inhibitor: inactive; RE007 growth inh: inactive; SARS PLP yeast: inactive; AmpC no deterg: inactive

What do the screens show for `COCCCn1c(=O)c2sccc2n2c(CCCC(=O)NC3CCC(C)CC3)nnc12` (stereo not given)?
AmpC detergent: inactive; Sm TGR block: inactive; TbPYK inhibitor: inactive

What do the screens show for `CCOC(=O)CC(NC(=O)c1ccco1)c1ccccc1Cl` (stereo not given)?
AmpC detergent: inconclusive; Sm TGR block: inactive; TbPYK inhibitor: inactive; RE007 growth inh: inactive; SARS PLP yeast: inactive; AmpC no deterg: inactive

What do the screens show for `CCCCC/C(C=O)=C/c1ccccc1`?
TbPYK inhibitor: inactive

How did COc1ccc(OCCN(C)Cc2c(O)ccc3ccccc23)cc1 do in these assays?
AmpC detergent: inactive; Sm TGR block: 1.1µM; TbPYK inhibitor: inactive; RE007 growth inh: inactive; SARS PLP yeast: inactive; AmpC no deterg: inactive

What do the screens show for `COc1cc(NC2c3ncccc3C(=O)N2Cc2ccco2)cc(OC)c1` (stereo not given)?
AmpC detergent: inactive; Sm TGR block: 45µM; TbPYK inhibitor: inconclusive; RE007 growth inh: inactive; SARS PLP yeast: inactive; AmpC no deterg: inactive

How did COc1ccc2c3c1OC1C(O)C=CC4C(C2)[N+](C)(C)CCC341 (stereo not given) do in these assays?
AmpC detergent: 40µM; Sm TGR block: inactive; TbPYK inhibitor: inconclusive; RE007 growth inh: inactive; SARS PLP yeast: inactive; AmpC no deterg: inconclusive

Results for O=C(CCl)Nc1ccc(-c2ccccc2)cc1 ?
AmpC detergent: inactive; Sm TGR block: 4.47µM; TbPYK inhibitor: inactive; RE007 growth inh: inactive; SARS PLP yeast: inactive; AmpC no deterg: inactive

How did O=C1c2cccc3cc(Br)cc(c23)C(=O)N1Nc1ccc(Br)cc1 do in these assays?
AmpC detergent: inactive; Sm TGR block: inactive; TbPYK inhibitor: inactive; RE007 growth inh: inactive; SARS PLP yeast: inactive; AmpC no deterg: inactive

How did C=CCC1=C(C)C(OC(=O)C2C(C=C(C)C)C2(C)C)CC1=O (stereo not given) do in these assays?
TbPYK inhibitor: inactive

What do the screens show for `CCNC(=O)c1c(C)oc2ncn(C)c(=O)c12`?
AmpC detergent: inactive; Sm TGR block: inactive; TbPYK inhibitor: inactive

How did Cc1cc(C)cc(NC(=O)C2C3C=CC(O3)C2C(=O)O)c1 (stereo not given) do in these assays?
AmpC detergent: inactive; Sm TGR block: inactive; TbPYK inhibitor: inactive; RE007 growth inh: inactive; SARS PLP yeast: inactive; AmpC no deterg: inactive

How did C/C(=N\O)c1ccc(OCC(=O)N2CCCCC2)cc1 do in these assays?
TbPYK inhibitor: inactive

What do the screens show for `CN(C)c1nc(N)nc(Nc2ccccc2C#N)n1`?
AmpC detergent: inactive; Sm TGR block: inactive; TbPYK inhibitor: inactive; RE007 growth inh: inactive; SARS PLP yeast: inactive; AmpC no deterg: 0.2µM

Results for COc1cc(CN2CCCC(CO)(Cc3cccc(Cl)c3)C2)cc(OC)c1O (stereo not given) ?
AmpC detergent: inactive; Sm TGR block: 28.2µM; TbPYK inhibitor: inactive; RE007 growth inh: inactive; SARS PLP yeast: inactive; AmpC no deterg: inactive

What do the screens show for `Cc1oc(-c2ccccc2Cl)nc1CS(=O)(=O)CC(=O)NC1CCCC1`?
AmpC detergent: inactive; Sm TGR block: 45µM; TbPYK inhibitor: inactive; RE007 growth inh: inactive; SARS PLP yeast: inactive; AmpC no deterg: inactive

Results for CCn1cc(C(=O)NCc2ccco2)c(=O)c2cc(F)c(N3CCN(C(=O)c4ccco4)CC3)cc21 ?
AmpC detergent: inactive; Sm TGR block: 20µM; TbPYK inhibitor: inactive; RE007 growth inh: inactive; SARS PLP yeast: inactive; AmpC no deterg: inactive

Results for CCCc1nc(SCC(=O)N2CCC(Cc3ccccc3)CC2)c2c(=O)n(C)c(=O)n(C)c2n1 ?
AmpC detergent: inconclusive; Sm TGR block: inactive; TbPYK inhibitor: inactive; RE007 growth inh: inactive; SARS PLP yeast: inactive; AmpC no deterg: 3.5µM

How did C=CCOC(=O)/C(=C/c1ccco1)NC(=O)/C=C/c1ccccc1 do in these assays?
AmpC detergent: inactive; Sm TGR block: 40µM; TbPYK inhibitor: inactive; RE007 growth inh: inactive; SARS PLP yeast: inactive; AmpC no deterg: inactive

What do the screens show for `CCOC(=O)Cn1c(=O)oc2cc(S(=O)(=O)NCc3ccc(F)cc3)ccc21`?
AmpC detergent: inactive; Sm TGR block: inactive; TbPYK inhibitor: inactive

How did Brc1ccc(-c2ccc(CNCc3ccccn3)o2)cc1 do in these assays?
AmpC detergent: inconclusive; Sm TGR block: 40µM; TbPYK inhibitor: inactive; RE007 growth inh: inactive; SARS PLP yeast: inactive; AmpC no deterg: inactive

How did CCCCn1c(-c2ccco2)nc2ccccc2c1=O do in these assays?
AmpC detergent: inactive; Sm TGR block: 56µM; TbPYK inhibitor: inactive; RE007 growth inh: inactive; SARS PLP yeast: inactive; AmpC no deterg: inactive
